The source made the active and inactive calls. How the source made its calls: active means hit-call score of the fitted dose curve at least 0.9, where 1 is the maximum; inactive means score below 0.9.
What was measured:
[1] = read-out: flavin-containing dimethylaniline monooxygenases 3 (FMO3), FMO3 (gene 2328); test: LTEA_HepaRG_FMO3: Life Technologies and Expression Analysis (LTEA) Assay for flavin-containing dimethylaniline monooxygenases 3 (FMO3) using HepaRG (AID 2283453); details: mRNA level, 48 h; actives raise or lower the signal;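 on AC50: differentiated human HepaRG liver cells in serum-free induction medium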
How it was run: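 FMO3 transcript quantified by TaqMan qRT-PCR against three housekeeping genes after 48 h chemical exposure of HepaRG cells. Eight-point half-log series, top 100 uM, 0.5% DMSO vehicle; phenobarbital 1mM induction control; up- or down-regulation fitted.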

[2] = read-out: Cytochrome P450 (CYP1A1), CYP1A1 (gene 1543); test: LTEA_HepaRG_CYP1A1: Life Technologies and Expression Analysis (LTEA) Assay for Cytochrome P450 (CYP1A1) using HepaRG (AID 2283454); details: mRNA level, 48 h; actives raise or lower the signal
How it was run: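 CYP1A1 transcript levels measured by Fluidigm qRT-PCR against three housekeeping genes, 48 h after chemical dosing of human HepaRG cells (highest concentration 100 uM, half-log steps, 0.5% DMSO vehicle). Gain or loss of signal fitted relative to DMSO.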

[3] = read-out: Forkhead box O1 (FOXO1), FOXO1 (gene 2308); test: LTEA_HepaRG_FOXO1: Life Technologies and Expression Analysis (LTEA) Assay for Forkhead box O1 (FOXO1) using HepaRG (AID 2283456); details: mRNA level, 48 h; actives raise or lower the signal
How it was run: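 FOXO1 transcript quantified by qRT-PCR after 48 h chemical exposure (top 100 uM, half-log steps, 0.5% DMSO) of HepaRG cells, housekeeping-normalized (ACTB/GAPDH/POLR2A). Changes fitted in both directions relative to vehicle.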

[4] = read-out: growth arrest and DNA damage 45 (GADD45A), GADD45A (gene 1647); test: LTEA_HepaRG_GADD45A: Life Technologies and Expression Analysis (LTEA) Assay for growth arrest and DNA damage 45 (GADD45A) using HepaRG (AID 2283458); details: mRNA level, 48 h; actives raise or lower the signal
How it was run: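 Transcript induction or loss, quantified by TaqMan qRT-PCR against three housekeeping genes, is the read-out. HepaRG cells received chemicals for 48 h across eight half-log concentrations from 100 uM in 0.5% DMSO; gain and loss fitted relative to DMSO.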

[5] = read-out: Forkhead box O3 (FOXO3), FOXO3 (gene 2309); test: LTEA_HepaRG_FOXO3: Life Technologies and Expression Analysis (LTEA) Assay for Forkhead box O3 (FOXO3) using HepaRG (AID 2283459); details: mRNA level, 48 h; actives raise or lower the signal
How it was run: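 FOXO3 transcript measured by qRT-PCR (normalized to ACTB, GAPDH, POLR2A) after 48 h exposure of HepaRG cells in serum-free induction medium. Duplicates, eight half-log concentrations up to 100 uM, 0.5% DMSO; gain or loss fitted against DMSO.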

[6] = read-out: ABC Transporter (ABCB1), ABCB1 (gene 5243); test: LTEA_HepaRG_ABCB1: Life Technologies and Expression Analysis (LTEA) Assay for ABC Transporter (ABCB1) using HepaRG (AID 2283460); details: mRNA level, 48 h; actives raise or lower the signal
How it was run: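 ABCB1 transcript level measured by TaqMan qRT-PCR against three housekeeping genes after 48 h chemical exposure of differentiated HepaRG cells. Top concentration 100 uM, half-log steps, eight points, 0.5% DMSO vehicle; bidirectional fit relative to DMSO.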

[7] = read-out: growth arrest and DNA damage 45 (GADD45B), GADD45B (gene 4616); test: LTEA_HepaRG_GADD45B: Life Technologies and Expression Analysis (LTEA) Assay for growth arrest and DNA damage 45 (GADD45B) using HepaRG (AID 2283461); details: mRNA level, 48 h; actives raise or lower the signal
How it was run: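 Transcript level quantified by Fluidigm TaqMan qRT-PCR with three housekeeping genes for normalization, analyzed for up- or down-regulation against 0.5% DMSO. HepaRG cultures dosed 48 h at eight half-log concentrations up to 100 uM, duplicates.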

[8] = read-out: CFLAR gene, CFLAR (gene 8837); test: LTEA_HepaRG_CFLAR: Life Technologies and Expression Analysis (LTEA) Assay for CFLAR gene using HepaRG (AID 2283455); details: mRNA level, 48 h; actives raise or lower the signal
How it was run: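 Transcript level by qRT-PCR (normalized to ACTB, GAPDH and POLR2A) after 48 h chemical exposure of HepaRG cells, top concentration 100 uM with half-log steps, 0.5% DMSO vehicle, duplicates; fitted bidirectionally against DMSO baseline.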

[9] = read-out: ABC Transporter (ABCC3), ABCC3 (gene 8714); test: LTEA_HepaRG_ABCC3: Life Technologies and Expression Analysis (LTEA) Assay for ABC Transporter (ABCC3) using HepaRG (AID 2283462); details: mRNA level, 48 h; actives raise or lower the signal
How it was run: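 Transcript level by TaqMan qRT-PCR, normalised to three housekeeping genes, fitted in both directions relative to vehicle. Chemicals tested in duplicate at eight half-log concentrations up to 100 uM for 48 h on HepaRG cells (0.5% DMSO).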

[10] = CEETOX_H295R_TESTO: CeeTox H295R High-throughput Steroidogenesis Assay for Testosterone (TESTO) (AID 2283457); details: actives raise or lower the signal
How it was run: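 Testosterone secreted into the medium over 48 h by H295R cells (maximum passage 10) was quantified by LC-MS/MS after MTBE extraction. Fitted in both directions against DMSO, with concentrations diluted until MTT viability was ≥70%.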

Measured: AC50

CCCCC(CC)CO (stereo unspecified)
active: [2] 39.1 µM
not listed: [8] | [9] | [10]
inactive: all other assays above

O=C1NC(=O)C(c2ccccc2)(c2ccccc2)N1
active: [2] 65.1 µM
not listed: [8] | [9] | [10]
inactive: all other assays above

O=C1c2c(O)cccc2Cc2cccc(O)c21
active: [2] 22.1 µM
not listed: [10]
inactive: all other assays above

Nc1nc(Cl)nc2c1ncn2[C@H]1C[C@H](O)[C@@H](CO)O1
active: [1] 2.05 µM | [2] 0.749 µM | [3] 1.65 µM | [4] 0.263 µM | [5] 2.18 µM | [6] 1.39 µM | [7] 0.447 µM | [9] 0.987 µM
inactive: [8]

O=C1CCCCC1
active: [4] 0.0727 µM
not listed: [10]
inactive: all other assays above

CC(=O)OC1CC(C)OC(C)O1 (stereo unspecified)
active: [2] 50 µM
not listed: [10]
inactive: all other assays above

c1ccc2occc2c1
not listed: [10]
inactive: all other assays above

CCCCCCCCCC[N+](C)(C)[O-]
active: [2] 50 µM
not listed: [8]
inactive: all other assays above

OCC(CO)n1cnc(-c2ccc(F)cc2)c1-c1ccnc(Oc2ccccc2)n1
active: [2] 50 µM | [6] 20 µM
not listed: [10]
inactive: all other assays above

Nc1nc(=S)c2[nH]cnc2[nH]1
active: [1] 6.74 µM | [2] 76.1 µM | [6] 10.3 µM | [9] 13.9 µM
not listed: [10]
inactive: all other assays above

O=C(O)c1[nH]n(-c2ccc(S(=O)(=O)O)cc2)c(=O)c1N=Nc1ccc(S(=O)(=O)O)cc1
active: [2] 33 µM
not listed: [10]
inactive: all other assays above

O=[Si]=O
active: [2] 76.6 µM
not listed: [8] | [9] | [10]
inactive: all other assays above

O=C(NS(=O)(=O)/C=C/c1cccs1)c1ccc(F)cc1Br
active: [2] 50 µM | [6] 13.2 µM
inactive: [1] | [3] | [4] | [5] | [7]

Cn1cnc2c1c(=O)[nH]c(=O)n2C
not listed: [2] | [10]
inactive: all other assays above

Cc1cc(Cc2ccc(N)c(C)c2)ccc1N
active: [2] 50 µM | [6] 33.6 µM
inactive: [1] | [3] | [4] | [5] | [7]

CN(C)C(=O)NC1(c2ccccc2)CCN(CC[C@@]2(c3ccc(F)c(F)c3)CN(C(=O)c3ccccc3)CCO2)CC1
active: [1] 57 µM | [2] 47 µM | [6] 1.86 µM
inactive: [3] | [4] | [5] | [7]

COc1ccc(C(=O)Nc2nc3ccccc3c(NCc3ccccc3)c2C#N)cc1
active: [1] 16.2 µM | [2] 1.39 µM | [7] 16 µM
not listed: [8] | [10]
inactive: all other assays above

Cc1cc(SC2=C(O)C[C@@](CCc3ccc(N)cc3)(C(C)C)OC2=O)c(C(C)(C)C)cc1CO
active: [2] 29.6 µM | [6] 2.44 µM
not listed: [8] | [10]
inactive: all other assays above

NCCOCCOCCN
active: [2] 50 µM
not listed: [8] | [10]
inactive: all other assays above

CCCCOC(=O)CCCCC(=O)OCCCC
active: [2] 50 µM
not listed: [8] | [10]
inactive: all other assays above

CN(C)CCCN1c2ccccc2Sc2ccc(Cl)cc21
active: [2] 27.1 µM | [8] 71.3 µM | [3] 79.2 µM | [7] 89.7 µM
inactive: [4] | [5] | [6] | [9]

COC(=O)[C@H]1[C@H]2C[C@@H]3c4[nH]c5cc(OC)ccc5c4CCN3C[C@H]2C[C@@H](OC(=O)c2cc(OC)c(OC)c(OC)c2)[C@@H]1OC
active: [1] 30.5 µM | [6] 9.75 µM | [9] 49.8 µM
not listed: [2] | [10]
inactive: all other assays above

NC=O
not listed: [8] | [10]
inactive: all other assays above

Oc1ccc(O)cc1
active: [2] 50 µM
not listed: [8] | [9] | [10]
inactive: all other assays above

COc1ccc(OC(F)(F)F)cc1CN[C@H]1CCCN[C@H]1c1ccccc1
active: [1] 72.7 µM | [2] 12.6 µM | [3] 93.8 µM | [5] 76.3 µM | [6] 83.7 µM
inactive: [4] | [7]

CC(C)COC(=O)CCCCC(=O)OCC(C)C
not listed: [8] | [9] | [10]
inactive: all other assays above

CS(=O)(=O)c1ccc([C@@H](C[C@H]2CCC(=O)C2)C(=O)Nc2cnccn2)cc1Cl
active: [8] 0.753 µM | [3] 1.27 µM | [4] 1.28 µM | [5] 9.92 µM | [6] 1.54 µM
inactive: [1] | [7] | [9]

CCCC(=O)O
inactive: [1] | [2] | [3] | [6] | [7]
active: [4] 0.0993 µM

CC(COCC(C)OC(=O)c1ccccc1)OC(=O)c1ccccc1 (stereo unspecified)
active: [2] 87.6 µM
not listed: [8] | [10]
inactive: all other assays above

CSc1ccc(Oc2ccc(S(N)(=O)=O)cc2CN(C)C)cc1C
active: [1] 77.7 µM | [2] 69.8 µM
inactive: [3] | [4] | [5] | [6] | [7]

CC(=O)O
active: [2] 72.2 µM
not listed: [8] | [10]
inactive: all other assays above

CC(=O)CC(c1ccccc1)c1c(O)c2ccccc2oc1=O (stereo unspecified)
not listed: [8] | [10]
inactive: all other assays above

CCCCCCC(C=O)=Cc1ccccc1
not listed: [8] | [10]
inactive: all other assays above

CC(=O)O[C@]1(C(C)=O)CC[C@H]2[C@@H]3C=C(Cl)C4=CC(=O)[C@@H]5C[C@@H]5[C@]4(C)[C@H]3CC[C@@]21C
active: [1] 36.1 µM | [3] 50 µM | [4] 50 µM
not listed: [8] | [10]
inactive: all other assays above

CC(=O)[C@@]1(O)CC[C@H]2[C@@H]3CCC4=CC(=O)CC[C@]4(C)[C@H]3CC[C@@]21C
not listed: [2] | [8] | [10]
inactive: all other assays above

C=CCc1ccc(OC)c(OC)c1
active: [4] 9.92 µM
not listed: [8] | [9] | [10]
inactive: all other assays above

Cc1occc(=O)c1O
not listed: [2] | [8] | [10]
inactive: all other assays above

CCc1nc(N)nc(N)c1-c1ccc(Cl)cc1
active: [1] 69.4 µM | [4] 27.2 µM | [9] 74.5 µM
not listed: [8] | [10]
inactive: all other assays above

CC(C)(C)c1ccccc1
active: [2] 50 µM
not listed: [8] | [9] | [10]
inactive: all other assays above

N[C@@H](Cc1c[nH]c2ccccc12)C(=O)O
active: [2] 10.9 µM
not listed: [8] | [10]
inactive: all other assays above

CCCCC(CC)COP(=O)(OCC(CC)CCCC)OCC(CC)CCCC (stereo unspecified)
active: [2] 25.6 µM | [6] 8.5 µM
not listed: [8] | [10]
inactive: all other assays above

CCCCCCC(CCCCCCCCCCC(=O)OCC(COC(C)=O)OC(C)=O)OC(C)=O (stereo unspecified)
not listed: [8] | [9] | [10]
inactive: all other assays above

C/C=C/c1ccc(OC)cc1
active: [2] 50 µM
not listed: [8] | [10]
inactive: all other assays above

Source: PubChem BioAssay (EPA / NIEHS)
